# From PubChem BioAssay AID1493 (National Center for Advancing Translational Sciences (NCATS), 2009)
# “And” between values parts separate entries of the source, which are not always exact repeats. Equal entries are not always repeated. Records with an inconclusive call do not appear. The source made the active and inactive calls.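 How the source made its calls: active means compound pushes the radio-tagged natural neuropeptide S off its receptor in a binding test; inconclusive means any compound that did not displace the tagged ligand; inactive means never assigned.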
# Molecular target: Neuropeptide S receptor (Homo sapiens) (UniProt Q6W5P4)
# Experiment: Confirmation Concentration-Response Assay for Antagonists of the Neuropeptide S Receptor: Radioligand Displacement
# Conditions: CHO-hNPSR cells, [125I]Y10-NPS displacement, 1.5 h
# Text: NIH Chemical Genomics Center [NCGC] NIH Molecular Libraries Probe Production centers Network [MLPCN] MLPCN Grant: X01-DA026210-01 Assay Submitter (PI): Heilig, Markus Alexander NCGC Assay Overview: Neuropeptide S receptor (NPSR), previously known as GPR154, is a recently de-orphanized G protein coupled receptor. Its endogenous ligand is the 20 amino acids peptide Neuropeptide S (NPS). […] NPS and its receptor are found in various tissues. Specifically they are highly expressed in brain areas that have been implicated in modulation of arousal, stress and anxiety. Central administration of NPS in mice produces an unusual profile of activity by inducing wakefulness and arousal, while at the same time suppressing anxiety. Therefore, NPSR may represent a novel drug target for the treatment of sleep and anxiety disorders. As one method of confirming the specific activity of compounds active in the primary screen (AID 1461), we developed an assay to measure the displacement of radio-labeled native ligand, NPS, from its receptor in vitro.
# The assay was carried out as described (Xu et al. (2004) Neuron, 43: 487-497) with minor modification. Y10-NPS labeled with 125I was bought from NEN Perkin Elmer (Boston, MA). CHO cells stably expressing human NPSR were seeded into 24-well plates and cultured until reaching 90-95% confluency. Cells were washed with 1ml PBS once and then incubated with radioligand with or without compounds or in DMEM medium containing 0.1% bovine serum albumin at 20C for 1.5 hr. Increasing concentrations of compounds or unlabeled human NPS were used to compete with 0.15 nM [125I] Y10-NPS. Nonspecific binding was determined in the presence of 1 uM unlabeled human NPS. Cells were washed twice with cold PBS and lysed with 1 N NaOH. Bound radioactivity was counted in a liquid scintillation counter.
# Neuropeptide S receptor (Homo sapiens), sequence (Q6W5P4 whole entry, looked up): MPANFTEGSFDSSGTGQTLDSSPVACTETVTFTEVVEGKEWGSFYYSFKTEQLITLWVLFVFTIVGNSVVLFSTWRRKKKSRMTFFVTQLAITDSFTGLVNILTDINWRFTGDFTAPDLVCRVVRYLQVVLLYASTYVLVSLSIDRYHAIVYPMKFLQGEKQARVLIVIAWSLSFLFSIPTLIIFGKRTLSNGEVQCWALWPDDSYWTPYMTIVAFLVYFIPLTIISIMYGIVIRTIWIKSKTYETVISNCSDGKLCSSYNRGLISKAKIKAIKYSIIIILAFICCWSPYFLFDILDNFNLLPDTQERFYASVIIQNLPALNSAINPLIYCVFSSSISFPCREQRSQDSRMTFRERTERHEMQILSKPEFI
row,SMILES,Potency
1,COc1ccc(C2c3c(ncn(CCN4CCOCC4)c3=N)Oc3ccc4ccccc4c32)cc1OC (stereo not drawn),256 nM (active) and 190 nM (active)
2,N#CC1=C(NC=NCc2ccccc2)Oc2ccc3ccccc3c2C1c1ccccc1 (stereo not drawn),321 nM (active)
3,COc1cccc(C2c3c(ncn(CCN4CCOCC4)c3=N)Oc3ccc4ccccc4c32)c1 (stereo not drawn),439 nM (active)
4,CCOC(=O)CC(=O)Nc1ncnc2c1C(c1ccccc1)c1c(ccc3ccccc13)O2 (stereo not drawn),616 nM (active)
5,CCOC(=O)C1CCCN(c2ncnc3c2oc2ccccc23)C1 (stereo not drawn),26400 nM (active)
6,COc1cccc(C2c3c(ncn(-c4ccccc4)c3=N)Oc3ccc4ccccc4c32)c1 (stereo not drawn),266 nM (active)
7,N=c1c2c(ccn1-c1ccccc1)Oc1ccc3ccccc3c1C2c1ccccc1 (stereo not drawn),367 nM (active)
8,O=C1OC(c2ccccc2)(c2ccccc2)N2CCN(C(=O)NCc3ccc(F)cc3)CC12 (stereo not drawn),5.62 nM (active)
